# Source: paper PMC7862700, “An all-to-all approach to the identification of sequence-specific readers for epigenetic DNA modifications on cytosine”
# Key:
# Assay in all cases: DAPPL (digital affinity profiling via proximity ligation, sequencing); 10 mM Tris-HCl pH 7.5, 50 mM NaCl, 1 mM DTT, 4% glycerol, room temperature, 30 min; GST-TFs on glutathione beads, 16-mer random dsDNA library, 0.1% formaldehyde crosslink after washing; high values mean tight binding
# Details in all cases: protein: recombinant; tags: N-terminal GST; dsDNA, one strand shown
# [1] = target: T1, FLI1 (Homo sapiens, UniProt Q01543 1-452)
# T1 sequence: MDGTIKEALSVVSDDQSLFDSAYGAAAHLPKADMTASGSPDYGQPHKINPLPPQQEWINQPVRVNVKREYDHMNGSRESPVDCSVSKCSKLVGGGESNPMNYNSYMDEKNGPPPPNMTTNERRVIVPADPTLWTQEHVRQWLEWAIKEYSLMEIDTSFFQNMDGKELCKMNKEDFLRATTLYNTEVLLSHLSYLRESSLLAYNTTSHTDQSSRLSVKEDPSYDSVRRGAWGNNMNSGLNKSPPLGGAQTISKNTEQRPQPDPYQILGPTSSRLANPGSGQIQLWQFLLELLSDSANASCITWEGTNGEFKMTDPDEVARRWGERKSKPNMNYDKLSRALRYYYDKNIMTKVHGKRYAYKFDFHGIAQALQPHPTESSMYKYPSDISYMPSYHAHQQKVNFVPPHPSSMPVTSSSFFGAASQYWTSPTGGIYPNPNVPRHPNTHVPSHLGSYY
# Outline: (§1)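 Beads coated with glutathione captured GST-fused human transcription factors that had been expressed in yeast, and the factors were then given DNA barcodes and pooled with a tag-only sample. The pools were incubated with 200 nmole of a random double-stranded 16-mer DNA library in Tris/NaCl/DTT/glycerol buffer for 30 min at room temperature, washed, crosslinked with 0.1% formaldehyde and proximity-ligated with BsaI/T4 ligase at 37 °C for 1 h. PCR amplification and Illumina NextSeq500 sequencing came last. Binding signal is each hexamer's read frequency for a factor divided by its frequency for the tag-only sample.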
# [2] = target: T2, ELK1 (Homo sapiens, UniProt P19419 1-428)
# T2 sequence: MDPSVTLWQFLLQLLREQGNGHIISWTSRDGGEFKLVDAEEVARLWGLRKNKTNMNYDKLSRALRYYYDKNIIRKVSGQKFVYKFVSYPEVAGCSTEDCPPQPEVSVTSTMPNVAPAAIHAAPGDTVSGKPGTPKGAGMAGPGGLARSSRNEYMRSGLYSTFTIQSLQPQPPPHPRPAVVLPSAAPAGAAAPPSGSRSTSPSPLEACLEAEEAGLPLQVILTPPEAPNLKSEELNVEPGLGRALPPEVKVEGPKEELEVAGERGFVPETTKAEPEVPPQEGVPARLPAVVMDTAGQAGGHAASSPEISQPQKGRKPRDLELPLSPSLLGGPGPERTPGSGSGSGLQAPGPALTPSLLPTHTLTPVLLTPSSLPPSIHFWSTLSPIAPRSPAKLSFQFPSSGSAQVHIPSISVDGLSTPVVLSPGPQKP
# Outline: as §1
# [3] = target: T3, GABPA (Homo sapiens, UniProt Q06546 1-454)
# T3 sequence: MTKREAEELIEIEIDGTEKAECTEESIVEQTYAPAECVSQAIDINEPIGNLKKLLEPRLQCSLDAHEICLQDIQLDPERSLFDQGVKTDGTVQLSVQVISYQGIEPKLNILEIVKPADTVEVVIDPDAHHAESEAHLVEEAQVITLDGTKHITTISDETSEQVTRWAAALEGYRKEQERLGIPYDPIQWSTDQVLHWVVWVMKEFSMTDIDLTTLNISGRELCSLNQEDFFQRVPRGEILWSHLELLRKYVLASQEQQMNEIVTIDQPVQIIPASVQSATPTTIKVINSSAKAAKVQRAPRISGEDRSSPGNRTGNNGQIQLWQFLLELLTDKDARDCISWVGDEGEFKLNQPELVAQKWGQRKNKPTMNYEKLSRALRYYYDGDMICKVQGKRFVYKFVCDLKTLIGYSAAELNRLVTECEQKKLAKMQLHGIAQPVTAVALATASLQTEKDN
# Outline: as §1
# [4] = target: T4, ERG (Homo sapiens, UniProt P11308 1-479)
# T4 sequence: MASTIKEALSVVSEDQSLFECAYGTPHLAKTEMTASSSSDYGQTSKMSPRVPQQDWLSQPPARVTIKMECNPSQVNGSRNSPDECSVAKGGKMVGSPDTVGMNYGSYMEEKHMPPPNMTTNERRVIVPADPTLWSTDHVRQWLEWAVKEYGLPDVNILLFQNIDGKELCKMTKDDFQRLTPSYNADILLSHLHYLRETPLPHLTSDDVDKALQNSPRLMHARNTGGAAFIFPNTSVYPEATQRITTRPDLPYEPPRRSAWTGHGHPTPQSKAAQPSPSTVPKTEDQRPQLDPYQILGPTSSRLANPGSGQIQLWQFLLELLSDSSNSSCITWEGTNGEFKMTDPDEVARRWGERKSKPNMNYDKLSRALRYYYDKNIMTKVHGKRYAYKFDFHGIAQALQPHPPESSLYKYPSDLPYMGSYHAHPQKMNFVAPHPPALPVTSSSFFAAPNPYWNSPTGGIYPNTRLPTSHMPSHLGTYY
# Outline: as §1
# [5] = target: ELF1 (Homo sapiens, UniProt P32519 1-619)
# Outline: as §1
# [6] = target: T5, EHF (Homo sapiens, UniProt Q9NZC4 1-300)
# T5 sequence: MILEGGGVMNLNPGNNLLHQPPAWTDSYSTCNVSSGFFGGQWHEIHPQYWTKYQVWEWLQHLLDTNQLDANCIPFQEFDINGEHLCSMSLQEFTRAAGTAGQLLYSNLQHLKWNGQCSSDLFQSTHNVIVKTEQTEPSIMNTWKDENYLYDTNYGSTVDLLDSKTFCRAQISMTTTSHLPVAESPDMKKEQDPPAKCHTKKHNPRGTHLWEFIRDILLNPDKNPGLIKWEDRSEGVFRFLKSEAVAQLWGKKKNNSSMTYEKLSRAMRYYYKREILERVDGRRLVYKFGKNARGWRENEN
# Outline: as §1
# [7] = target: SPI1 (Homo sapiens, UniProt P17947 1-270)
# Outline: as §1
# [8] = target: SPIB (Homo sapiens, UniProt Q01892 1-262)
# Outline: as §1
# [9] = target: T6, ELK3 (Homo sapiens, UniProt P41970 1-407)
# T6 sequence: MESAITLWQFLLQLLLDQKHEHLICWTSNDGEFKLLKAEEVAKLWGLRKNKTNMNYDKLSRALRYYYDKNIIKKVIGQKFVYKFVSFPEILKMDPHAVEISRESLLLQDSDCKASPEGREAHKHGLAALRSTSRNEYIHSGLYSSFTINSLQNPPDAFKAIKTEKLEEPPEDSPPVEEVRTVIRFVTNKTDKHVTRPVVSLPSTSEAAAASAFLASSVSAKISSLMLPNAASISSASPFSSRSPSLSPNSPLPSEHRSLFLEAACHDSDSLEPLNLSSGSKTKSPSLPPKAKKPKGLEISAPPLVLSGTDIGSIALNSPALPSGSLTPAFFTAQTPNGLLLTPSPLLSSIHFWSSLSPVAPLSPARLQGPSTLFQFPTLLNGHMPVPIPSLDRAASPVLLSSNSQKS
# Outline: as §1
# [10] = target: T7, FEV (Homo sapiens, UniProt Q99581 1-238)
# T7 sequence: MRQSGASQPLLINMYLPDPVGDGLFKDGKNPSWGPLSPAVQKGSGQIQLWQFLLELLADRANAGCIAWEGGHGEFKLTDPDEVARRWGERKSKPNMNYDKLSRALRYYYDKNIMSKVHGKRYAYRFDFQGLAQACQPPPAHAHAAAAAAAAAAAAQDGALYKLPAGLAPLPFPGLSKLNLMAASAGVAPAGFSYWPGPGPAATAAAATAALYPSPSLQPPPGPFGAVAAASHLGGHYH
# Outline: as §1
# [11] = target: ETV5 (Homo sapiens, UniProt P41161 1-510)
# Outline: as §1
# [12] = target: T8, SPIC (Homo sapiens, UniProt Q8N5J4 1-248)
# T8 sequence: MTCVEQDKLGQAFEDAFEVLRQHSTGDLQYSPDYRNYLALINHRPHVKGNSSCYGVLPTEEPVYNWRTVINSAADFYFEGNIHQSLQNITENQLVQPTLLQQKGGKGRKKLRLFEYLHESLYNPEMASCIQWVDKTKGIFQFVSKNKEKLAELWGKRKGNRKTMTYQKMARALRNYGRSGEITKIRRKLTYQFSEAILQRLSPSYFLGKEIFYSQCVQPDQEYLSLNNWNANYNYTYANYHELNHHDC
# Outline: as §1
# [13] = target: ELF4 (Homo sapiens, UniProt Q99607 1-663)
# Outline: as §1
# [14] = target: T9, ELK4 (Homo sapiens, UniProt P28324-2 1-405)
# T9 sequence: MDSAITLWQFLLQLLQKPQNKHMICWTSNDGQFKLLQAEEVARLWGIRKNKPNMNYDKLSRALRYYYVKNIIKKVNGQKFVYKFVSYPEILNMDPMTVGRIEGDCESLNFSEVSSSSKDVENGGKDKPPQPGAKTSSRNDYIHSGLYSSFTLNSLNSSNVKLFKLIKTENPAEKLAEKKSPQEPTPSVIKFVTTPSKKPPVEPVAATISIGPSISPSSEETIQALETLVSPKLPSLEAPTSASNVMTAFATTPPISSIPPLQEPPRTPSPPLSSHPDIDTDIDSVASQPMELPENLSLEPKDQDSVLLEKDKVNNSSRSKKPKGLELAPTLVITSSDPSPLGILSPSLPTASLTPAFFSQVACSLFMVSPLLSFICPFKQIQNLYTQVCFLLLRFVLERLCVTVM
# Outline: as §1
# [15] = target: T10, ETV2 (Homo sapiens, UniProt O00321 1-342)
# T10 sequence: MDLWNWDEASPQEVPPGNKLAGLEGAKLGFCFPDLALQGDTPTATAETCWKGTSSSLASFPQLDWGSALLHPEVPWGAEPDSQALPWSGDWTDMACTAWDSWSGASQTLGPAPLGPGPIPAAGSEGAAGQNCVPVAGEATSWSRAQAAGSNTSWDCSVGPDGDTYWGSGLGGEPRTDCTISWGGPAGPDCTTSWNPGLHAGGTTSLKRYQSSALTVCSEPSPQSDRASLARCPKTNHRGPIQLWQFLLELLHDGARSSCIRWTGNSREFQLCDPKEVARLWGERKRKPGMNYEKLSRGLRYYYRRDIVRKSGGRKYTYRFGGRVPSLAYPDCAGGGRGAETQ
# Outline: as §1
# [16] = target: T11, ELF3 (Homo sapiens, UniProt P78545 1-371)
# T11 sequence: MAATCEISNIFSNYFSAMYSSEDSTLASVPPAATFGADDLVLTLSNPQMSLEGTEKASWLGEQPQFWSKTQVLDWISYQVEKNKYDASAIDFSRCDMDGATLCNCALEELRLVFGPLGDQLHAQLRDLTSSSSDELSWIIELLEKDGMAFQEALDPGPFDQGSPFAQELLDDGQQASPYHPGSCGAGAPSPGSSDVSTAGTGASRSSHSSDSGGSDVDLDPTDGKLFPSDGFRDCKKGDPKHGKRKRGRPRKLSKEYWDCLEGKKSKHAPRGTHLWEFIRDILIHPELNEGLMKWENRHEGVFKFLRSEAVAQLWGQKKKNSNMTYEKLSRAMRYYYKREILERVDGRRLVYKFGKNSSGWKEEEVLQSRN
# Outline: as §1
# [17] = target: ETV1 (Homo sapiens, UniProt P50549 1-477)
# Outline: as §1
# Sequence of SPIB (Q01892 whole entry): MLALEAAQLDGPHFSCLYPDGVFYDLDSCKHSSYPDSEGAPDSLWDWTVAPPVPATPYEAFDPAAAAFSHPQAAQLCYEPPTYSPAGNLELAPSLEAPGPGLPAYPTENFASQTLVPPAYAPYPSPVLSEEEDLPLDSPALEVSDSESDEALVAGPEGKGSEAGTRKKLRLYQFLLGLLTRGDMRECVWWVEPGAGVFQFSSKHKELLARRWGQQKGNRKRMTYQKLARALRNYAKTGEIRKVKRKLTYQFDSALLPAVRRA
# Sequence of ETV1 (P50549 whole entry): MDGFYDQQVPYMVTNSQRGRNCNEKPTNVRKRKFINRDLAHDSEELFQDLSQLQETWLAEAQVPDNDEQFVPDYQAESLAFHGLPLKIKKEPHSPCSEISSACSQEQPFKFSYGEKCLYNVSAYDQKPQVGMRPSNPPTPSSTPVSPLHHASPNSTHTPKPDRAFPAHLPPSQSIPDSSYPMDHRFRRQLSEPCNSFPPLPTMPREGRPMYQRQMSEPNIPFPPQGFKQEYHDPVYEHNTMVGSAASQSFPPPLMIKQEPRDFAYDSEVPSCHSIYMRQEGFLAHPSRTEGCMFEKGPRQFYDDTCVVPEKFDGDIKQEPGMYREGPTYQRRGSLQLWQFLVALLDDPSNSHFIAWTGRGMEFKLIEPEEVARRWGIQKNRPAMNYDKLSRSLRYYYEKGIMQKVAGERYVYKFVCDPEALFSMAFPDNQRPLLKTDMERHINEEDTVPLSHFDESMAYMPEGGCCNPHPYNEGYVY
# Sequence of ETV5 (P41161 whole entry): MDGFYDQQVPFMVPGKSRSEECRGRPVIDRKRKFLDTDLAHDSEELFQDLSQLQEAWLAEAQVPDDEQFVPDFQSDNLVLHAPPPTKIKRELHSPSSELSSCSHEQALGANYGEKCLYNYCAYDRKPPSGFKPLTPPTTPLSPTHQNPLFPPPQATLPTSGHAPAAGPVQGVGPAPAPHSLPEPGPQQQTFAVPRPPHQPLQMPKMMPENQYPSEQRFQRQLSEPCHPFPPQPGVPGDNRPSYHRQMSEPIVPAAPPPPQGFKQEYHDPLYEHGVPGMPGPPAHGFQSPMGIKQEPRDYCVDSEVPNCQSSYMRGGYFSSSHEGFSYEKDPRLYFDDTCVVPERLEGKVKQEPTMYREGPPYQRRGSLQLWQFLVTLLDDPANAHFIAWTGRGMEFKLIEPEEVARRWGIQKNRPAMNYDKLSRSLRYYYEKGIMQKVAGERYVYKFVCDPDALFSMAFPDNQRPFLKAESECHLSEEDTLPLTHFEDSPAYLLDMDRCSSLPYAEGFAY
# Sequence of ELF1 (P32519 whole entry): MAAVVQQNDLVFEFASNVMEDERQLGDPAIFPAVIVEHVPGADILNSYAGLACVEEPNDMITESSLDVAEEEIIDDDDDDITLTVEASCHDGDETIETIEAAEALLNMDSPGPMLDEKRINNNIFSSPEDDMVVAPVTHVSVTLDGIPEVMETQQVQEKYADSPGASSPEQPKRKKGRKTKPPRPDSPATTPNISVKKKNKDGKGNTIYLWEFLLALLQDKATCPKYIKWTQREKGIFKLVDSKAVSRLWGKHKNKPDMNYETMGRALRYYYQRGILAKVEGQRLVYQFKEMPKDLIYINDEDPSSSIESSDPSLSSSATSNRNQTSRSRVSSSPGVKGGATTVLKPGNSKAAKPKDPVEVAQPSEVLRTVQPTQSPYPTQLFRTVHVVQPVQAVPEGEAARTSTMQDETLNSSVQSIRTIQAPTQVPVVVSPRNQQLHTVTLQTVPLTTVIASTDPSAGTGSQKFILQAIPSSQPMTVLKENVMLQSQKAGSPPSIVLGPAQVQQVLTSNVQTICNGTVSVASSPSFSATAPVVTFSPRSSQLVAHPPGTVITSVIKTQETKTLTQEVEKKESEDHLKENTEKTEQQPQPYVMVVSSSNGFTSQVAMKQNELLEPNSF
# Sequence of ELF4 (Q99607 whole entry): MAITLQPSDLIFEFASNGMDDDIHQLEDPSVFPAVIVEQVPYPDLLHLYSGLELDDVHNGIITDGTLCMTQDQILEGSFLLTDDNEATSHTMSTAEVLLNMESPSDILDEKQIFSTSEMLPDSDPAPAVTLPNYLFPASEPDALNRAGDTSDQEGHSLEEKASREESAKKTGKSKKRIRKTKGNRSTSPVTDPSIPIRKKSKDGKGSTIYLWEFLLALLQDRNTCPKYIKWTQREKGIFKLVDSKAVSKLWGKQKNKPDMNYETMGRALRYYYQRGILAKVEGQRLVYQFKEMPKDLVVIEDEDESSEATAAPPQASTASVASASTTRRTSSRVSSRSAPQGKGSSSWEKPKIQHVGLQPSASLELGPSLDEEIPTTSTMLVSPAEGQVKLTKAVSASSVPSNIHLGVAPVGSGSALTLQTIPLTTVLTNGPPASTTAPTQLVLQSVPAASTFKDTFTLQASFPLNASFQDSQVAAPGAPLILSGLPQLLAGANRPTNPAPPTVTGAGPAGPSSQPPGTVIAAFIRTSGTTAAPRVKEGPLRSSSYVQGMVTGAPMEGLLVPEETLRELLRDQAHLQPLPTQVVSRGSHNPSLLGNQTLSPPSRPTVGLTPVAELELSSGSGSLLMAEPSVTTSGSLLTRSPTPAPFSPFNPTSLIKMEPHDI
Sequence,binding signal [1],binding signal [2],binding signal [3],binding signal [4],binding signal [5],binding signal [6],binding signal [7],binding signal [8],binding signal [9],binding signal [10],binding signal [11],binding signal [12],binding signal [13],binding signal [14],binding signal [15],binding signal [16],binding signal [17]
CGGATG,"1.53 fold enrichment (6-mer frequency, TF over GST control)","1.66 fold enrichment (6-mer frequency, TF over GST control)","1.49 fold enrichment (6-mer frequency, TF over GST control)","1.92 fold enrichment (6-mer frequency, TF over GST control)","1.45 fold enrichment (6-mer frequency, TF over GST control)","1.67 fold enrichment (6-mer frequency, TF over GST control)","1.52 fold enrichment (6-mer frequency, TF over GST control)","1.6 fold enrichment (6-mer frequency, TF over GST control)","1.6 fold enrichment (6-mer frequency, TF over GST control)","2.16 fold enrichment (6-mer frequency, TF over GST control)","1.71 fold enrichment (6-mer frequency, TF over GST control)","1.48 fold enrichment (6-mer frequency, TF over GST control)","1.36 fold enrichment (6-mer frequency, TF over GST control)","1.31 fold enrichment (6-mer frequency, TF over GST control)","1.39 fold enrichment (6-mer frequency, TF over GST control)","1.48 fold enrichment (6-mer frequency, TF over GST control)","1.74 fold enrichment (6-mer frequency, TF over GST control)"
CCCTGT,"1.18 fold enrichment (6-mer frequency, TF over GST control)","1.02 fold enrichment (6-mer frequency, TF over GST control)","1.2 fold enrichment (6-mer frequency, TF over GST control)","1.21 fold enrichment (6-mer frequency, TF over GST control)","1.17 fold enrichment (6-mer frequency, TF over GST control)","1.09 fold enrichment (6-mer frequency, TF over GST control)","1.07 fold enrichment (6-mer frequency, TF over GST control)","1.12 fold enrichment (6-mer frequency, TF over GST control)",,"1.04 fold enrichment (6-mer frequency, TF over GST control)","1.11 fold enrichment (6-mer frequency, TF over GST control)","1.2 fold enrichment (6-mer frequency, TF over GST control)","1.11 fold enrichment (6-mer frequency, TF over GST control)","1.25 fold enrichment (6-mer frequency, TF over GST control)","1.03 fold enrichment (6-mer frequency, TF over GST control)","1.08 fold enrichment (6-mer frequency, TF over GST control)","1.06 fold enrichment (6-mer frequency, TF over GST control)"
GCTGTT,"1.04 fold enrichment (6-mer frequency, TF over GST control)","1.07 fold enrichment (6-mer frequency, TF over GST control)","1.12 fold enrichment (6-mer frequency, TF over GST control)","1.11 fold enrichment (6-mer frequency, TF over GST control)","1.1 fold enrichment (6-mer frequency, TF over GST control)","1.07 fold enrichment (6-mer frequency, TF over GST control)","1.06 fold enrichment (6-mer frequency, TF over GST control)","1.03 fold enrichment (6-mer frequency, TF over GST control)","1.04 fold enrichment (6-mer frequency, TF over GST control)","1.16 fold enrichment (6-mer frequency, TF over GST control)","1.07 fold enrichment (6-mer frequency, TF over GST control)","1.25 fold enrichment (6-mer frequency, TF over GST control)","1.18 fold enrichment (6-mer frequency, TF over GST control)","1.24 fold enrichment (6-mer frequency, TF over GST control)","1.1 fold enrichment (6-mer frequency, TF over GST control)","1.17 fold enrichment (6-mer frequency, TF over GST control)","1.21 fold enrichment (6-mer frequency, TF over GST control)"
